IL1B secr inh – qHTS for Inhibitors of Inflammasome Signaling: IL-1-beta AlphaLISA Primary Screen; THP-1 LPS/ATP IL-1B secretion, AlphaLISA, 16 h; active compounds read low; activity change, % at 57.5 µM; 360,000 compounds, 4.7% hits; AID 743279, 2014; in the data active = activity change below about -50%; inconclusive = mostly about -30% to -49%
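Secreted IL-1B measured by AlphaLISA bead assay after 16 h compound exposure of THP-1 cells; compounds (final up to 57.5 uM) added 1 h before LPS (250 ng/mL) and ATP (1.25 mM) stimulation; lower signal means less secretion.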
VP16 counter – VP16 counterscreen qHTS for inhibitors of ROR gamma transcriptional activity. 310,000 compounds, 3.5% hits. Potency, µM (series often up to 53.6 µM), for inactives: top-dose activity, negative = inhibition, actives largely listed as inhibitors. AID 2546, 2010. Drosophila S2 Gal4-VP16 UAS-luciferase, luminescence, 20 h;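 also: Gal4-VP16 expression switched on by copper sulfate through the metallothionein promoter; potency is read from the fitted curve at half-maximal effect; nearly all actives have a fitted effect of over 50% in size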
RORg inh – qHTS for inhibitors of ROR gamma transcriptional activity. Nuclear receptor ROR-gamma (Mus musculus), P51450. Drosophila S2 Gal4-RORgamma UAS-luciferase reporter, 20 h. Potency, µM (doses to about 53.6 µM), for inactives: at the highest dose activity change, negative = inhibition, actives largely listed as inhibitors. 310,000 compounds, 5.4% hits; also: potency is read from the fitted curve at half-maximal effect; nearly all actives have a fitted effect of over 60% in size
Target sequence (P51450 whole entry, looked up, the tested form may be a part): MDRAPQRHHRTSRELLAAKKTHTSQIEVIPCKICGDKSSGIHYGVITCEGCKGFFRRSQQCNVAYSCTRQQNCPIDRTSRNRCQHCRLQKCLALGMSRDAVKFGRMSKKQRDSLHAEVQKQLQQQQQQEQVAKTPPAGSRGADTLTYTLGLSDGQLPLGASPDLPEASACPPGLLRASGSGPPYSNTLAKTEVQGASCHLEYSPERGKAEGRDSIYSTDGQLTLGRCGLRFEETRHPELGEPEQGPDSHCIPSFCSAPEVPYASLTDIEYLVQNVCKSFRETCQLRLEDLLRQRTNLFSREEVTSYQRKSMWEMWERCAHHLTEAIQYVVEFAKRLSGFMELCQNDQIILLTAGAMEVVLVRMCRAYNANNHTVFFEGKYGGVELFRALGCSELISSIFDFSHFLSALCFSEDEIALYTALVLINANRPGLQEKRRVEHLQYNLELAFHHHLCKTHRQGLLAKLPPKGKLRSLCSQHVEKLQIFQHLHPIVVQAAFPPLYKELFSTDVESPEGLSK
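In this cell-based reporter format, copper sulfate (700 uM final) drives Gal4–ROR gamma fusion expression from a metallothionein promoter in Drosophila Schneider cells; compounds preincubated 1 hr, reporter read after 20 hr at ambient temperature.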
TDP1 cell CPT – qHTS for Inhibitors of human tyrosyl-DNA phosphodiesterase 1 (TDP1): qHTS in cells in presence of CPT. Potency, µM (titrated, usually from 46.2 µM), without a hit: top-dose activity change, negative = growth inhibition, hits mostly inhibitors. chicken DT40 Tdp1-/-;hTDP1 cells + 20 nM CPT, ATP luminescence, 48 h. 420,000 compounds, 12% hits. AID 686979, 2013; also: potency is read from the fitted curve at half-maximal effect; nearly all actives have a fitted effect of over 55% in size
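Chicken DT40 Tdp1-/- cells complemented with human TDP1, 400 cells/well, exposed to compounds plus 20 nM camptothecin for at least 48 h at 37 C; viability read as ATP content by CellTiter-Glo luminescence.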
TDP1 cell noCPT – qHTS for Inhibitors of human tyrosyl-DNA phosphodiesterase 1 (TDP1): qHTS in cells in absence of CPT | DT40 Tdp1-/- hTDP1 cells, no CPT, ATP luminescence, 48 h | Potency, µM (titrated, usually from 46.2 µM), for the others: at the highest dose activity change, negative = growth inhibition, usual class: inhibitors | 420,000 compounds, 15% hits; also: potency is read from the fitted curve at half-maximal effect; nearly all actives have a fitted effect of over 55% in size
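Luminescent ATP content (CellTiter-Glo) served as the growth readout. Knockout chicken DT40 cells expressing human TDP1 were exposed to compounds without camptothecin for a minimum 48 hr at 37 °C.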
ELG1 DNA repair – qHTS screen for small molecules that inhibit ELG1-dependent DNA repair in human embryonic kidney (HEK293T) cells expressing luciferase-tagged ELG1; HEK293T ELG1-luciferase reporter, luminescence, 16 h; DNA damage induced by 5-fluorouridine; Potency, µM (highest dose often 46.1 µM), without a hit: top-dose activity change, negative = inhibition, most hits filed as inhibitors; AID 504467, 2011; 330,000 compounds, 2.3% hits; also: potency is read from the fitted curve at half-maximal effect; nearly all actives have a fitted effect of over 55% in size
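Luminescence from the luciferase reporter, measured 30 min after ONE-Glo reagent at room temperature, was the read-out. Beforehand, 2,000 cells per well were exposed for 16 hr at 37 °C to 5-fluorouridine together with compound or vehicle.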
The depositor's hits bear a star; ? = inconclusive; . = no result given; ! = a repeat was not active; [ ] = remark or other dose. Sampled rows, rich in hits. Any-hit rate of the full collection: about 21%. Unless noted, calls follow the shape of the dose curve; as a rule, active = well fitted curve in the direction sought with a large enough effect; inconclusive = small, poorly fitted or top-dose-only effect, or another doubt; inactive = no such curve, though single readings can be large; an effect the other way counts as inactive or inconclusive. % is scaled to controls: 0 for no effect and ±100 for the full control effect.

SMILES | IL1B secr inh | VP16 counter | RORg inh | TDP1 cell CPT | TDP1 cell noCPT | ELG1 DNA repair
COCCN(C(=O)C(C)C)c1nnc(-c2cccc(C)c2)s1 | -53* | -2% | 32% | -6% | -21% | -2%
CC(=O)N1CCCc2ccc(NS(=O)(=O)c3ccc(C)c(C)c3)cc21 | 29 | ? | 14% | 12µM*! | ? | -10%
Nn1cc(Br)c(=O)[nH]c1=O | . | . | . | -4% | -21% | .
Cc1ccccc1OC(C)C(=O)N1CCC(Cc2ccccc2)CC1 (configuration not stated) | -55* | -26% | 19% | ? | ? | -1%
Cc1cc(C2=NNC(=NCc3ccccc3)SC2)c(C)n1-c1c(C)n(C)n(-c2ccccc2)c1=O | -10 | 5% | 25% | -13% | ? | -14%
COc1ccc(-n2c(O)c(/C=N/NS(=O)(=O)c3cccc([N+](=O)[O-])c3)c3ccccc3c2=O)cc1OC | 34 | -14% | -8% | 23µM* | 18µM* | -18%
Cn1ncc(Cl)c(Oc2ccc(C(C)(C)C)cc2)c1=O | -7 | 35µM* | -16% | ? | ? | 21%
O=C1N/C(=C/c2cccn2-c2ccccc2)C(=O)N1Cc1ccc(F)cc1 | 11 | 10µM* | 30% | 5% | -8% | 5%
CC[C@H](C)[C@H](NC(=O)[C@H](Cc1ccccc1)NC(=O)[C@H](CCC(=O)O)NC(=O)[C@H](CCCCN)NC(=O)[C@H](C)NC(=O)[C@H](C)NC(=O)[C@H](CCC(N)=O)NC(=O)CNC(=O)[C@H](CCC(=O)O)NC(=O)[C@H](CC(C)C)NC(=O)[C@H](Cc1ccc(O)cc1)NC(=O)[C@H](CO)NC(=O)[C@H](CO)NC(=O)[C@@H](NC(=O)[C@H](CC(=O)O)NC(=O)[C@H](CO)NC(=O)[C@@H](NC(=O)[C@H](Cc1ccccc1)NC(=O)[C@@H](NC(=O)CNC(=O)[C@H](CCC(=O)O)NC(=O)[C@H](C)NC(=O)[C@@H](N)Cc1cnc[nH]1)[C@@H](C)O)[C@@H](C)O)C(C)C)C(=O)N[C@@H](C)C(=O)N[C@@H](Cc1c[nH]c2ccccc12)C(=O)N[C@@H](CC(C)C)C(=O)N[C@H](C(=O)N[C@@H](CCCCN)C(N)=O)C(C)C | . | -7% | 2% | . | . | .
COc1cc(NC(=O)[C@H]2CCCN2S(=O)(=O)c2cccc3cccnc23)cc(OC)c1OC | 2 | . | . | 15µM* | ? | -9%
CCN(CC)S(=O)(=O)c1cc(NC(=O)COC(=O)c2c(C)noc2C)ccc1C | -50* | . | . | ? | -20% | ?
COc1ccc(N2CC(C(=O)N[C@@H](CC(C)C)C(=O)NC3CCCCC3)CC2=O)cc1 (some centres not stated) | 3 | 0% | 16% | 18% | -22% | 13%
COc1ccc(N=C2C(=O)N3c4c(cccc42)C(C)=CC3(C)C)cc1 | 46 | -2% | -28% | 5.2µM* | 2.6µM* | 0%
CSc1cc(/C=N/O)c(SC)s1 | -18 | ? | ? | -22% | ? | 13%
CC(C)COc1ccc(C(=O)N(Cc2cccc(F)c2)C2CCS(=O)(=O)C2)cc1 (configuration not stated) | . | . | . | 21µM* | ? | .
CCCC(=O)NC(NC(=S)Nc1ccc(N=Nc2ccccc2)cc1)C(Cl)(Cl)Cl (configuration not stated) | ? | ? | ? | 5.2µM* | 5.2µM* | ?
O=C(c1cccnc1)N1CCN(c2c(Cl)cccc2[N+](=O)[O-])CC1 | 4 | -5% | 1% | -21% | 8.2µM* | -15%
COc1cccc(CN2CCC(n3cc(C(=O)NC4CCCC4)nn3)CC2)c1O | . | . | . | 14%[9.04 µM] | -5% | .
S=C(Nc1ccc(Cl)cc1)Nc1ccc2c(c1)OCCO2 | -8 | ? | ? | -7% | -20% | ?
Cc1cc(C)cc(CC(=O)N2CCC2(C)C(=O)NS(=O)(=O)Cc2ccccc2)c1 (configuration not stated) | 1 | . | . | 9% | -8% | .
Cc1cc(Cl)ccc1OCC(=O)Nc1cccnc1 | ? | 22% | 21% | -20% | ? | ?
Cc1ccc2c(=O)cc(C(=O)Nc3sc4c(c3C(=O)NCc3ccccc3)CCCC4)oc2c1C | . | . | . | 2% | -9% | .
COc1cccc(Cn2c3ccc(NC(=O)CCc4ccc(F)cc4)cc3c(=O)n2C)c1 | 43 | . | . | 4.6µM* | 3.7µM* | .
COc1ccc(C(=O)Nc2cc(OC)nc(OC)n2)cc1 | -2 | ? | ? | -24% | ? | ?
NS(=O)(=O)c1ccc(N2N=C(c3ccccc3)CC2c2cccc(F)c2)cc1 (configuration not stated) | ? | -14% | 38% | ? | -23% | ?
SMILES | IL1B secr inh | VP16 counter | RORg inh | TDP1 cell CPT | TDP1 cell noCPT | ELG1 DNA repair
COc1ccc(C(=O)CN2C(=O)N(c3cc(C)ccc3C)S(=O)(=O)c3ccccc32)cc1 | . | . | . | -4% | -18% | .
COc1nc(-c2ccccc2)nnc1-c1ccccc1 | 20 | ? | 2% | 11% | -20% | ?
O=C(Nc1ccc(N2CCN(C(=O)c3cccs3)CC2)cc1)c1ccccc1Cl | -57* | -5% | 29% | 15µM* | 12µM* | ?
C=CCCCCCCC=C | . | -5% | 4% | . | . | .
CCC(Sc1nc2ccsc2c(=O)n1-c1ccc(Cl)c(C)c1)C(=O)NCc1ccco1 (configuration not stated) | -71* | 25% | ? | ? | ? | ?
CN1CCN(C(=O)c2ccc(CNS(=O)(=O)c3ccc(F)c(Cl)c3)cc2)CC1 | -8 | -1% | -11% | ? | -17% | 11%
Cc1cccnc1NC(=O)CCc1c[nH]c2ccccc12 | 20 | 6% | 4% | -21% | 0% | 7%
CCCN(Cc1cc2cc(C)ccc2[nH]c1=O)C(=O)c1cccc(OC)c1 | ? | 1%[0.365 µM] | ? | ? | ? | ?
OCCN1CCN(c2ncnc3c2c(-c2ccccc2)cn3-c2ccc(F)cc2)CC1 | -97* | -16% | -5% | ? | 26µM* | ?
O=C(O)COc1ccc(Oc2ccccc2)cc1 | 0 | 13µM* | ? | 7% | 9% | 11%
Brc1ccc2ncc3ccccc3c2c1 | -15 | . | . | ? | ? | .

From PubChem BioAssay
